Test results reported in PubChem BioAssay AID1159580 (chemical genetic matrix, 2015).
“And” between values parts separate entries of the source, which are not always exact repeats. Identical values can stand only once. Out of some 5,500 compounds screened, about 2,000 (36%) were called active. Another 18% or so got no clear call; they are omitted. Cut-off read from the data, not from the text of the source: active = normalized growth mostly below about 0.91 (no sharp cut-off); inconclusive = no clear call, values can overlap the other calls; inactive = mostly above about 0.92. This is one part of the list.

Experiment: chemical genetic growth profiling, strain panel (AID 1159580);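 note: tested at 20 µM; growth read once vehicle control cultures reached saturation at 30 °C; 1 = growth at the plate median or of vehicle wells; lower values mean less growth of the strain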
Conditions: S. cerevisiae deletion strains, growth OD

Measured: normalized growth

NCCS
inactive: locus YAL013W, strain DEP1, hits give low values 1 | locus YAL021C, strain ccr4, hits give low values 0.977 | locus YAL026C, strain drs2, hits give low values 0.99 | locus YAL030W, strain snc1, hits give low values 1.01 | locus YAL040C, strain CLN3, hits give low values 0.985 | locus YBL061C, strain skt5, hits give low values 0.988 | locus YBR009C, strain hhf1, hits give low values 0.988 | locus YBR021W, strain FUR4, hits give low values 1 | locus YBR023C, strain chs3, hits give low values 0.987 | locus YBR171W, strain sec66, hits give low values 0.998 | locus YBR229C, strain ROT2, hits give low values 1.01 | locus YBR231C, strain swc5, hits give low values 0.991 | locus YBR279W, strain paf1, hits give low values 1 | locus YCL011C, strain gbp2, hits give low values 0.982 | locus YCL016C, strain dcc1, hits give low values 0.976 | locus YCL029C, strain bik1, hits give low values 1.02 | locus YCL061C, strain MRC1 (second series), hits give low values 1.01 | locus YCL061C, strain MRC1, hits give low values 1 | locus YCL069W, strain vba3, hits give low values 0.992 | locus YCR088W, strain abp1, hits give low values 0.994 | locus YDL005C, strain med2, hits give low values 0.981 | locus YDL035C, strain GPR1, hits give low values 1.02 | locus YDL040C, strain nat1, hits give low values 0.992 | locus YDL074C, strain BRE1, hits give low values 1.02 | locus YDL101C, strain DUN1, hits give low values 1.01 | locus YDL134C, strain PPH21, hits give low values 1.02 | locus YDL185W, strain tfp1, hits give low values 1 | locus YDL192W, strain arf1, hits give low values 1.01 | locus YDR001C, strain nth1, hits give low values 0.997 | locus YDR069C, strain doa4, hits give low values 0.988 | locus YDR101C, strain arx1, hits give low values 1 | locus YDR137W, strain rgp1, hits give low values 1 | locus YDR150W, strain NUM1, hits give low values 1.01 | locus YDR159W, strain sac3, hits give low values 0.986 | locus YDR162C, strain NBP2, hits give low values 1.01 | locus YDR195W, strain ref2 0.923 | locus YDR297W, strain sur2, hits give low values 0.999 | locus YDR318W, strain mcm21, hits give low values 1.01 | locus YDR334W, strain swr1, hits give low values 0.972 | locus YDR335W, strain msn5, hits give low values 0.991 | locus YDR363W, strain ESC2, hits give low values 1.03 | locus YDR388W, hits give low values 1.01 | locus YDR392W, strain spt3, hits give low values 0.969 | locus YDR502C, strain sam2, hits give low values 1.01 | locus YEL003W, strain gim4, hits give low values 0.986 | locus YEL037C, strain rad23, hits give low values 0.983 | locus YEL061C, strain CIN8 (second series), hits give low values 0.976 | locus YEL061C, strain CIN8, hits give low values 1.01 | locus YER002W, strain NOP16, hits give low values 0.992 | locus YER015W, strain faa2, hits give low values 0.995 | locus YER016W, strain bim1, hits give low values 1 | locus YER110C, hits give low values 1.02 | locus YER111C, strain swi4, hits give low values 0.986 | locus YER155C, strain BEM2 (second series), hits give low values 0.982 | locus YER155C, strain BEM2, hits give low values 1.01 | locus YER167W, strain BCK2, hits give low values 1.02 | locus YFR010W, strain ubp6, hits give low values 0.981 | locus YGL078C, strain dbp3, hits give low values 1.02 | locus YGL086W, strain mad1, hits give low values 1.01 | locus YGL167C, strain pmr1, hits give low values 0.982 | locus YGL173C, strain kem1, hits give low values 0.986 | locus YGL227W, strain vid30, hits give low values 0.984 | locus YGL240W, strain doc1, hits give low values 0.976 | locus YGL248W, strain PDE1, hits give low values 1.01 | locus YGL253W, strain hxk2, hits give low values 0.979 | locus YGR078C, strain PAC10, hits give low values 1.02 | locus YGR135W, strain pre9, hits give low values 1.02 | locus YGR229C, strain SMI1, hits give low values 1.01 | locus YGR252W, strain gcn5, hits give low values 1.04 | locus YHR013C, strain ard1, hits give low values 0.972 | locus YHR027C, strain rpn1, hits give low values 0.985 | locus YHR030C, strain SLT2, hits give low values 1.02 and 1.03 | locus YHR079C, strain IRE1 (second series), hits give low values 1.02 | locus YHR079C, strain IRE1, hits give low values 1.04 | locus YHR094C, strain hxt1, hits give low values 1.01 | locus YHR129C, strain ARP1, hits give low values 1.01 | locus YHR142W, strain chs7, hits give low values 0.984 | locus YHR200W, strain rpn10, hits give low values 1.02 | locus YIL066C, strain RNR3, hits give low values 1.02 | locus YIL073C, strain SPO22, hits give low values 1.02 | locus YIL125W, strain kgd1, hits give low values 1.01 | locus YIR030C, strain dcg1, hits give low values 1.03 | locus YJL092W, strain hpr5, hits give low values 0.997 | locus YJL095W, strain BCK1 (second series), hits give low values 0.996 | locus YJL095W, strain BCK1, hits give low values 1.01 and 1.02 | locus YJL115W, strain asf1, hits give low values 0.966 | locus YJL129C, strain trk1, hits give low values 0.995 | locus YJL134W, strain LCB3, hits give low values 1.01 | locus YJL154C, strain vps35, hits give low values 0.988 | locus YJL164C, strain tpk1, hits give low values 0.99 | locus YJL166W, strain qcr8, hits give low values 1 | locus YJL168C, strain set2, hits give low values 1.02 | locus YJL187C, strain SWE1 (second series), hits give low values 1.01 | locus YJL187C, strain SWE1, hits give low values 0.992 | locus YJR043C, strain POL32, hits give low values 1.01 | locus YJR066W, strain TOR1, hits give low values 0.998
